Source: PubChem BioAssay
MEKK3 PB1 HTS – modulators (inhibitors or enhancers) of MEK5 binding to human MEKK3 PB1 domain; 1.4% of 290,000 active; bead-based flow cytometry, Alexa488-MEK5 binding to MEKK3; actives lie on both sides; 0 = blocked by unlabeled MEK5, 100 = vehicle; Q99759; binding response (% of control), % at 10 µM;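 active = binding response more than 3 SD above or below the average of its plate-row segment, actives on both sides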;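 note: Alexa488 bead fluorescence after subtracting the streptavidin-only scavenger bead signal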
GRK2 inh – inhibitors of human GRK2 displacing RNA aptamer. P25098. bead flow cytometry, FAM-aptamer displacement from GRK2. 0.59% of 330,000 active. inhibition of aptamer binding, % at 10 µM. AID 488847;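 active = inhibition of aptamer binding above 40%, roughly 3 SD of noise, on plates passing a quality check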;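 note: median bead fluorescence of bound FAM aptamer so fluorescent compounds give negative values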
Target sequence (P25098 whole entry, looked up): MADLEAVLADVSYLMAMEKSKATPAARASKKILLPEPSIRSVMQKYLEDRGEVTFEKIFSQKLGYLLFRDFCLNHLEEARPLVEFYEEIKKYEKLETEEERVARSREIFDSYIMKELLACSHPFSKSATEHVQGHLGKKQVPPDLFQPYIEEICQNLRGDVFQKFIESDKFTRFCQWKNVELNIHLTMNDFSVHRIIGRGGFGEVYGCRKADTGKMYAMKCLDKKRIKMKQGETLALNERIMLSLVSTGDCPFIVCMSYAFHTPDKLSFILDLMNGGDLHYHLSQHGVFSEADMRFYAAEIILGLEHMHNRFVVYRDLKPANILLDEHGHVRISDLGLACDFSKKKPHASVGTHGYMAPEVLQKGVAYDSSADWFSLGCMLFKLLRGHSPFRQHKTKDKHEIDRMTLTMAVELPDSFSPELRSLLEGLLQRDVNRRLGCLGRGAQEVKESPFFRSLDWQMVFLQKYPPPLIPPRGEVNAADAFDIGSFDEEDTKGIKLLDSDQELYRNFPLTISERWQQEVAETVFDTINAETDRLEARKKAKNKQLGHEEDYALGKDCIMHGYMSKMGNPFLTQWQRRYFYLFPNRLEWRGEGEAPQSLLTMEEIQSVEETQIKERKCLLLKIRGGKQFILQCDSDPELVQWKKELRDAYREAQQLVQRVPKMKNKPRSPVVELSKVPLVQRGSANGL
MEKK2wt PB1 HTS – raises or lowers MEK5 binding to wildtype human MEKK2 PB1 domain; binding response (% of control), % at 10 µM; Q9Y2U5; 1.1% of 290,000 active; bead flow cytometry, Alexa488-MEK5 binding to MEKK2 WT; actives lie on both sides; in the data active = binding response below about 67% or above about 130%
MEKK2mut PB1 HTS – signal of MEK5 binding to mutant human MEKK2 PB1 domain | percent response, % at 10 µM | 0.35% of 290,000 active | bead flow cytometry, Alexa488-MEK5 binding to MEKK2 mutant; in the data active = percent response above about 24%, passing the limit was not always enough
B2AR ag – agonists of human beta-2 adrenergic receptor inducing internalization. response, % (no concentration beside the values). AID 504454. P07550. 0.43% of 340,000 active. Am2.2-beta2AR cells, FAP receptor internalization, flow cytometry;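 active = response above a set limit, near 3 SD of response in nonfluorescent compounds, cut at about 42% in these data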
MEKK2wt confirm – raises or lowers MEK5 binding to wildtype human MEKK2, retest | shares compounds with MEKK3 PB1 HTS | bead flow cytometry, Alexa488-MEK5 binding to MEKK2 WT; actives lie on both sides | binding response (% of control), % at 10 µM | 2.4% of 5,900 active | AID 1892; in the data active = binding response below about 16% or above about 210%; inactive = in between
MEKK2mut confirm – signal of MEK5 binding to mutant human MEKK2, retest; shares compounds with MEKK3 PB1 HTS; bead flow cytometry, Alexa488-MEK5 binding to MEKK2 mutant; percent response, % at 10 µM; 2% of 5,900 active; AID 1893; in the data active = percent response mostly above about 71%, no sharp cut-off; inactive = mostly below about 38%;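 note: higher means compound restores mutant binding toward wildtype level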
MEKK3 confirm – confirmation of inhibitors of MEK5 binding to human MEKK3; shares compounds with MEKK3 PB1 HTS; binding response (% of control), % at 10 µM; 1.8% of 5,900 active; AID 1894; bead flow cytometry, Alexa488-MEK5 binding to MEKK3; hits give low values;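 active = binding response below 72% of control, or above a set upper limit, though filed actives all read lower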;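 note: 100% = DMSO only wells and 0% = binding blocked by excess unlabeled MEK5; lower values mean stronger disruption of MEK5 binding to MEKK3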
The depositor's hits bear a star; i = inactive; . = no result shown; [ ] = another dose, or the depositor's remark. Most compounds without a hit are left out; they make up all but 2.9% or so of the library.

SMILES	MEKK3 PB1 HTS	GRK2 inh	MEKK2wt PB1 HTS	MEKK2mut PB1 HTS	B2AR ag	MEKK2wt confirm	MEKK2mut confirm	MEKK3 confirm
COc1ccc(S(=O)(=O)N2CCN(C(=O)CSC(=S)N3CCCC3)CC2)cc1	.	4	.	.	2	.	.	.
CC(C)(C)NC(=O)COC(=O)CNC(=O)c1cc(Cl)cc([N+](=O)[O-])c1	131*	0	106	0	2	92	-8	89
O=C(Nc1ccc(Br)cc1)c1cccc(N2C(=O)C3CCCCC3C2=O)c1 (configuration not stated)	105	3	107	7	4	.	.	.
CCOC(=O)C1(CCOc2ccccc2)CCN(Cc2ccc(OC)c(COC)c2)CC1	107	0	114	1	6	.	.	.
COc1ccc(/C=C2\N=C(C)N(c3ccc4ccccc4c3)C2=O)cc1OC	208*	5	102	2	8	96	-4	101
O=C(NCc1csc2ccccc12)Nc1cc(Cl)cc(Cl)c1	123	0	138*	29	-3	106	-4	98
CCN1CCN(Cc2ccc(NC(=O)c3ccc(C)c(NC(=O)c4ccnnc4)c3)cc2C(F)(F)F)CC1	81*[inhibitor]	0	99	-6	-4	112	5	103
N#CCC(=O)Nc1ccc(C(=O)OCC(=O)c2ccc3c(c2)NC(=O)CO3)cc1	.	0	.	.	-2	.	.	.
O=C(/C=C/c1cccc([N+](=O)[O-])c1)N1CCN(c2ccc(F)cc2)CC1	133*	3	109	0	4	96	-5	97
CS(=O)(=O)N1CCN(c2ccc([N+](=O)[O-])cc2F)CC1	75*[inhibitor]	0	79	-16	-7	101	13	104
CCOCCCNCC(O)c1ccccc1 (configuration not stated)	162*	5	116	2	-2	94	-10	96
Cc1ccccc1OCCCN1C(=O)C(=O)c2cccc(C)c21	.	3	.	.	10	.	.	.
O=C(CCc1ccccc1)N1CCN(c2ccc([N+](=O)[O-])cc2)CC1	96	8	93	-3	4	.	.	.
COc1cc(NC(=O)CCn2c(=O)[nH]c3ccsc3c2=O)cc(OC)c1	93	0	90	-5	3	.	.	.
COc1ccc(S(=O)(=O)N2c3ccccc3NC(=O)CC2C)cc1 (configuration not stated)	105	2	113	10	6	.	.	.
C[n+]1c2n(c3ccccc31)N=C(c1ccc(-c3ccccc3)cc1)CS2	112	0	159*	6	-11	120	-22	89
CN(CC(=O)Nc1ccccc1Cl)CC(=O)N1CCc2ccccc21	.	0	.	.	-5	.	.	.
CC(=O)N1CCc2cc(S(=O)(=O)CCC(=O)NCCc3ccccc3)ccc21	100	1	103	2	-5	.	.	.
Cc1ccc(Nc2nc(N)c3ccccc3n2)cc1C	107	0	138*	17	4	138	22	107
COc1ccc(N2CCN(CCCNC(=O)CN3CCN(Cc4ccccc4C)C3=O)CC2)cc1	105	0	143*	14	-3	171	42	103
CSc1ccc(CN2CCC(CO)(Cc3ccc(Cl)cc3)CC2)cc1	105	0	140*	19	40	137	21	106
CC(C)OC(=O)C(NC(=O)c1ccccc1)=C1CCCCC1	122*	2	113	6	0	96	0	102
Cc1noc(C)c1CSCC(=O)Nc1nc2ccc(F)cc2s1	.	5	.	.	-6	.	.	.
O=C(CCN1C(=O)C2C3CC(C(Br)C3Br)C2C1=O)OCC(=O)c1cccc([N+](=O)[O-])c1 (configuration not stated)	98	0	95	-6	6	.	.	.
CC(C)OC(=O)c1cc(NC(=S)Nc2ccc([N+](=O)[O-])cc2)cc(C(=O)OC(C)C)c1	82	0	169*	40*	9	147	18	104
SMILES	MEKK3 PB1 HTS	GRK2 inh	MEKK2wt PB1 HTS	MEKK2mut PB1 HTS	B2AR ag	MEKK2wt confirm	MEKK2mut confirm	MEKK3 confirm
CCOc1cc(/C=N/O)cc(Br)c1OCC	124*	0	100	6	2	103	0	102
O=C(CSc1ccccc1C(=O)NCc1ccccc1)NC1CCCCCCC1	131*	0	101	0	-39	101	-5	102
CCOc1ccc(NC(=O)CN(C)C(=O)c2ccccc2OCCOc2ccccc2)cc1OCC	.	4	.	.	1	.	.	.
CC1CCCN(CCOCCSc2ccccc2)C1 (configuration not stated)	133*	0	103	0	0	101	-11	95
CC(=O)Oc1ccccc1C(=O)N(C1CCCCC1)C1CCCCC1	95	3	94	4	-1	.	.	.
O=C(CSc1ccccc1C(=O)NCc1ccccc1)NC12CC3CC(CC(C3)C1)C2	134*	2	100	0	2	99	0	102
CCCCN1C(=O)/C(=C/C=C2\Oc3ccccc3N2CC)SC1=S	69*[inhibitor]	.	35*[inhibitor]	-13	i	40	-38	79
CC(=O)Nc1ccc(S(=O)(=O)NCC2CCC(C(=O)NCc3ccccc3)CC2)cc1 (configuration not stated)	138*	0	129	1	-1	101	4	101
COc1cc(C(CCN2CCCC(C)C2)c2c(OC)cc(OC)c3c2OC(=O)CC3c2ccc(N(C)C)cc2)cc(OC)c1OC (configuration not stated)	96	0	136*	14	16	136	16	100
COC(=O)c1ccc(CSc2nnc(NC(C)C)s2)o1	71*[inhibitor]	3	84	-2	-6	108	0	101
Cc1noc(C)c1CSc1ncnc2sc3c(c12)CCC3	133*	.	104	3	.	97	-6	98
O=C(CC(=O)Nc1ccccc1[N+](=O)[O-])Nc1ccccc1[N+](=O)[O-]	106	6	105	2	-8	.	.	.
C=CCc1ccc(OCC(O)CN2CCCCC2C)c(OC)c1 (configuration not stated)	104	0	136*	42*	1	123	15	101
